This note sets out measurements from PubChem BioAssay (NCATS).

Inconclusive results are not listed. A number with no mark means an inactive call. Calls of active or inactive are those of the source. Calls come from the whole dose curve; as a rule, active = well fitted curve in the direction sought with a large enough effect; inconclusive = small, poorly fitted or top-dose-only effect, or another doubt; inactive = no such curve, though single readings can be large; an effect the other way counts as inactive or inconclusive.

One test is described as follows: qHTS for Inhibitors of Plasmodium falciparum (DD2) proliferation (AID 504314).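 Note: parasite DNA measured by SYBR Green fluorescence after red cell lysis; plate controls were DMSO vehicle for no effect and artemisinin wells for full effect.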 The following applies: P. falciparum Dd2 in erythrocytes, SYBR Green growth, 72 h; series mostly up to 1.12 µM; activity, negative = inhibition: at the top concentration. The method, boiled down:
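SYBR Green DNA-fluorescence growth assay: infected RBCs at 0.3% parasitemia, 2.5% hematocrit, 72 h compound exposure, 37C, 5% CO2; overnight lysis with dye at RT; normalized to 0.29 uM artemisinin and vehicle.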
On the technique in general: In qHTS, concentration-response curves come from the screen itself.
Consider `COC/C=C/C1=CC2=CC(=O)C(C)(OC(=O)c3cnc4ccccc4n3)C(=O)C2=CN1Cc1ccco1` (configuration not stated), for which the “activity, negative = inhibition” value is -2.64%.
Regarding `CC#CCN1c2ccccc2[C@]23C[C@@H](C(=O)OC)N(C(=O)c4cc(C)oc4C)C2=NC(C(=O)OC)=C(C(=O)OC)[C@H]13`, the “activity, negative = inhibition” value is 4.25%.
Same read-out and setting: for `CC(=O)C1=C(C)N(Cc2ccccc2)C(=O)N[C@H]1c1ccco1` the value was 3.23%.

The nature of the next test: qHTS for Inhibitors of Plasmodium falciparum (GB4) proliferation (AID 504315).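 Note: 0% = DMSO vehicle and -100% = 0.29 µM artemisinin control; nearly all actives have a fitted effect of over 50% in size.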 The following applies: P. falciparum GB4 in erythrocytes, SYBR Green DNA, 72 h; series mostly up to 6.7 µM; activity change, negative = inhibition: at the top concentration. The method in brief: (§1)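 Parasite growth measured as SYBR Green DNA fluorescence (ex 485, em 535 nm) after overnight lysis following 72 h culture at 37 °C, 0.3% parasitemia, 2.5% hematocrit. Values normalized against DMSO and 0.29 uM artemisinin controls, with plate-stack correction.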
As to `C/C=C/C1=Cc2ccccc2C(CC(=O)OC)N1C(=O)OC` (configuration not stated), the “activity change, negative = inhibition” value was -11.8%.
On the same count and under the same terms, for `CCCCS(=O)(=O)N1C2=NC(C(=O)OC)=C(C(=O)OC)[C@@H]3N(C)c4ccc(OC)cc4[C@]23C[C@H]1C(=O)OC` the value was -2.72%.
Regarding `C=CCN1c2ccccc2[C@]23C[C@@H](C(=O)OC)N(S(=O)(=O)c4ccc(C#N)cc4)C2=NC(C(=O)OC)=C(C(=O)OC)[C@H]13`, the “activity change, negative = inhibition” value is -15.7%.
On the same count and under the same terms, for `CC1(OC(=O)CCc2ccccc2)C(=O)C=C2C=C(c3ccc(C#N)cc3)N(C3CCCC3)C=C2C1=O` (configuration not stated) the value was 2.67%.
Still for that read-out and setting: for `CCCCc1nc2c(c3c1C[C@H](C)OC3)CN(C(=O)c1cc(I)ccc1F)CC2` the value was -9.74%.
Still for that read-out and setting: for `COC(=O)C1=C(C(=O)OC)[C@@H]2N(C)c3ccccc3[C@@]23C[C@@H](C(=O)OC)N(S(=O)(=O)c2cccs2)C3=N1` the value was -5.33%; for `CCCCS(=O)(=O)N1C2=NC(C(=O)OC)=C(C(=O)OC)[C@@H]3N(C)c4ccccc4[C@]23C[C@H]1C(=O)OC`, 10.4%.
For the compound `COC(=O)CCCC1=CC2=C(c3ccccc3)C(=O)C(C)(OC(=O)C3CCCC3)C(=O)C2=CN1CCCOC(C)C` (configuration not stated), the “activity change, negative = inhibition” value was 12%.
Same read-out and setting: for `C[C@H]1Cc2c(COc3ccccc3)nc3c(c2CO1)CN(S(=O)(=O)c1ccc(C#N)cc1)CC3` the value was 0.483%; for `COC(=O)CCC(=O)OC1(C)C(=O)C=C2C=C(C3CC3)N(c3ccc(OC)cc3)C=C2C1=O` (configuration not stated), -12.2%.
Consider `C=CCN1C=C2C(=O)C(C)(OC(=O)c3cnc4ccccc4n3)C(=O)C=C2C=C1/C=C/COC` (configuration not stated), for which the “activity change, negative = inhibition” value was 7.97%.
Same read-out and setting: for `Cc1cc2c(c(=O)n1-c1ccccc1)[C@H]1O[C@](c3ccsc3)(Cc3cc(C#N)ccc31)O2` the value was -7.57%; for `CC(=O)C1=C(C)N(Cc2ccccc2)C(=O)N[C@H]1c1ccco1`, -8.13%.

A short description of a further test: qHTS for Inhibitors of Plasmodium falciparum (7G8) proliferation (AID 504316).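 For activity change, negative = inhibition: 0% = DMSO vehicle and -100% = 0.29 µM artemisinin full kill.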 Note: nearly all actives have a fitted effect of over 65% in size. Note: potency is the fitted concentration of half-maximal effect. The following applies: P. falciparum 7G8 in erythrocytes, SYBR Green DNA, 72 h; series mostly up to 6.7 µM; activity change, negative = inhibition: at the top concentration. The method, boiled down:
as §1
`CC1(OC(=O)CCc2ccccc2)C(=O)C=C2C=C(c3ccc(C#N)cc3)N(c3ccccc3)C=C2C1=O` (configuration not stated): the “activity change, negative = inhibition” value is -1.35%.
In the case of `CCCCC1=CC2=CC(=O)C(C)(OC(=O)CC)C(=O)C2=CN1CCCN(CC)CC` (configuration not stated), the “activity change, negative = inhibition” value is 5.74%.
Same read-out and setting: for `COC(=O)C(C(=O)OC)C1c2ccccc2C=C(C)N1C(=O)OC` (configuration not stated) the value was -20.1%; for `COC(=O)C1=C(C(=O)OC)[C@@H]2Nc3ccccc3[C@@]23C[C@@H](C(=O)OC)N(S(=O)(=O)c2c(C)noc2C)C3=N1`, -12.1%; for `C=CCN1C=C2C(=O)C(C)(OC(=O)CC)C(=O)C=C2C=C1CCCC` (configuration not stated), -0.283%.
On the same count and under the same terms, for `COC(=O)C1=C(C(=O)OC)[C@@H]2Nc3ccccc3[C@@]23C[C@@H](C(=O)OC)N(C(=O)c2ccc(Br)cc2)C3=N1` the value was -8.47%.
As for `C=CCOC(=O)N[C@H](C(C(=O)OC)=C(C)NCc1ccccc1)c1ccc(C)cc1`, the “activity change, negative = inhibition” value was 0.327%.
Same read-out and setting: for `CCCCC1=CC2=CC(=O)C(C)(OC(=O)CC)C(=O)C2=CN1C1CCCC1` (configuration not stated) the value was -9.55%; for `CCCCC1=CC2=CC(=O)C(C)(OC(=O)CC)C(=O)C2=CN1c1ccncc1` (configuration not stated), 5.89%.
Take `COC(=O)C1=C(C(=O)OC)[C@@H]2Nc3ccccc3[C@@]23C[C@@H](C(=O)OC)N=C3N1`: the “activity change, negative = inhibition” value is 0.383%.
Consider `CCCCc1nc2c(c3c1C[C@H](C)OC3)CN(S(=O)(=O)c1c(C)noc1C)CC2`, for which the “activity change, negative = inhibition” value is -6.8%.
The same measure, in the same setting: for `CCOC(=O)CN1C(=O)N[C@@H](CCc2ccccc2)[C@H](C(C)=O)[C@H]1C` the value was -5.12%.
With `COc1ccc(-c2nc3c(c4c2C[C@H](c2ccccc2)OC4)CN(S(=O)(=O)c2c(C)noc2C)CC3)c(C)c1`, the Potency was 1690 nM (active).
As for `CC[C@@H](C)CN1C(=O)N[C@@H](c2ccccc2)C(C(C)=O)=C1C`, the “activity change, negative = inhibition” value is 1.04%.
With `C=CCN1c2ccccc2[C@]23C[C@@H](C(=O)OC)N(S(=O)(=O)c4ccc5c(c4)OCCN5C)C2=NC(C(=O)OC)=C(C(=O)OC)[C@H]13`, the Potency was 1690 nM (active).
As for `CCCCC1=CC2=CC(=O)C(C)(OC(=O)CC)C(=O)C2=CN1CCOC` (configuration not stated), the “activity change, negative = inhibition” value was -3.47%.
`CCCCC1=CC2=CC(=O)C(C)(OC(=O)CC)C(=O)C2=CN1CCc1ccccn1` (configuration not stated): the “activity change, negative = inhibition” value is 2.51%.
Same read-out and setting: for `CCOC(=O)CN1C(=O)N[C@@H](CCc2ccccc2)C(C(=O)OC)=C1C` the value was 4.15%; for `Cc1ccc(S(=O)(=O)N2CCc3nc(-c4ccccc4)c4c(c3C2)CO[C@@H](C)C4)cc1`, -4.45%.
`COC(=O)C1=C(C(=O)OC)[C@@H]2N(Cc3ccccc3)c3ccccc3[C@@]23C[C@@H](C(=O)OC)N(S(=O)(=O)c2c(C)noc2C)C3=N1`: the Potency is 1690 nM (active).
On to `COC(=O)C1=C(C)N(Cc2ccco2)C(=O)N[C@@H]1c1ccc(Br)cc1`, for which the “activity change, negative = inhibition” value is -10.4%.
The same measure, in the same setting: for `COC(=O)N1C(C)=Cc2ccccc2C1C/C(C)=C/C(C)=O` (configuration not stated) the value was -7.95%; for `CCCCC1=CC2=CC(=O)C(C)(OC(=O)CC)C(=O)C2=CN1CCCCO` (configuration not stated), 0.189%.
Same read-out and setting: for `COCCN1C=C2C(=O)C(C)(OC(=O)CCc3ccccc3)C(=O)C=C2C=C1c1ccc(C#N)cc1` (configuration not stated) the value was 3.19%; for `COC/C=C/C1=CC2=CC(=O)C(C)(OC(=O)c3cnc4ccccc4n3)C(=O)C2=CN1Cc1ccco1` (configuration not stated), 0.507%.
In the case of `CC#CCN1c2ccccc2[C@]23C[C@@H](C(=O)OC)N(C(=O)c4cc(C)oc4C)C2=NC(C(=O)OC)=C(C(=O)OC)[C@H]13`, the Potency was 1510 nM (active).
